In PubChem BioAssay (Tox21) one finds Potency data, which are given here for 40 compounds.

Inconclusive results are not listed. Where a call stands in place of a potency, no number is given. Activity calls are given as the source filed them. The call rests on the fitted dose curve; in most records, active means well fitted activation curve with a large enough effect in the signal ratio in the repeat runs, with a control signal flat (not every such curve was filed as active); inconclusive means weak or mixed curves; inactive means flat fitted curve, though single readings scatter; the % refers to the signal ratio.

The nature of this test: qHTS assay for small molecule activators of the heat shock response signaling pathway (AID 743210). The conditions noted are these: HeLa HSE-bla reporter, beta-lactamase ratio, 5 h; series mostly up to 62.6 µM. The text has this: U.S. Tox21 Program National Center for Advancing Translational Sciences [NCATS] NIH Chemical Genomics Center [NCGC] U.S. Environmental Protection Agency [EPA] National Institutes of Environmental Health Sciences [NIEHS] National Toxicology Program [NTP] U.S. Food and Drug Administration [FDA] Tox21 Assay Overview: Various chemicals, environmental and physiological stress conditions may lead to the activation of heat shock response/ unfolded protein response (HSR/UPR). There are three heat shock transcription factors (HSFs) (HSF-1, -2, and -4) mediating transcriptional regulation of the human HSR. To identify the compounds that activate HSR signaling, HSE-bla HeLa cell line (Invitrogen, Carlsbad, CA, USA) containing a beta-lactamase reporter gene under the control of the heat shock response elements was used to screen the Tox21 10K compound library.
Tox21 Assay Protocol Summary: The CellSensor HSE-bla HeLa cells (Invitrogen, Carlsbad, CA, USA) were dispensed at 1500 cells/6uL/well into 1536-well black wall/clear bottom plates using a Multidrop combi (Thermo Fisher Scientific, Waltham, MA) dispenser. After the assay plates were incubated at 37 C and 5% CO2 overnight, 23 nL of compounds dissolved in DMSO, positive controls or DMSO only was transferred to the assay plate by a Pintool station (Kalypsys, San Diego, CA). The plates were incubated at 37 C for 5 h. After 1 uL of LiveBLAzerTM B/G FRET substrate was added using a Flying Reagent Dispenser (Beckman Coulter, Indianapolis, IN, USA), the plates were incubated at room temperature for 2.5 h, and fluorescence intensity was measured by an Envision plate reader (PerkinElmer, Shelton, CT).
For `C=C(C)c1cccc(C(=C)C)c1`, the Potency result is “inactive”.

On to `Oc1ccccc1O`, for which the Potency entry was “inactive”.

On to `COc1c(C)c2c(c(O)c1C/C=C(\C)CCC(=O)OCCN1CCOCC1)C(=O)OC2`, for which the Potency result was “inactive”.

Regarding `O=C1CCCCCCCCCCCCCCCO1`, the Potency result is “inactive”.

For the compound `CC[C@H](C)COC(=O)/C=C/c1ccc(N=Cc2ccc(OC)cc2)cc1`, the Potency entry was “inactive”.

In the case of `Nc1nc2c(ncn2COCCO)c(=O)[nH]1`, the Potency entry was “inactive”.

`CC(C)CCCCCOC(=O)CCS`: the Potency entry is “inactive”.

With `O=C(O)Cc1ccc2c(c1)C(=O)c1ccccc1CO2`, the Potency entry is “inactive”.

As to `CCCCC(CC)COC(=O)CCCCC(=O)OCc1ccccc1` (stereo not given), the Potency result is “inactive”.

In the case of `Clc1ccnc(Cl)n1`, the Potency entry was “inactive”.

`C#Cc1ccc(-c2ccccc2F)cc1`: the Potency result was “inactive”.

As for `OC1CCC(C2CCCCC2)CC1` (stereo not given), the Potency result was “inactive”.

As for `C[Si](Cl)(c1ccccc1)c1ccccc1`, the Potency entry was “inactive”.

As to `Nc1ccc(Oc2ccc(Cl)cc2)cc1`, the Potency entry is “inactive”.

In the case of `S=c1nccc[nH]1`, the Potency entry is “inactive”.

In the case of `O=C(/C=C/c1ccccc1)OC/C=C/c1ccccc1`, the Potency result is “inactive”.

Take `Nc1ccc(C(=O)O)c(O)c1`: the Potency result was “inactive”.

On to `Cc1c(C)c([N+](=O)[O-])c(C(C)(C)C)c([N+](=O)[O-])c1C`, for which the Potency result is “inactive”.

In the case of `O=C1C(c2[nH]c3ccc(S(=O)(=O)O)cc3c2O)=Nc2ccc(S(=O)(=O)O)cc21`, the Potency result is “inactive”.

Turning to `O=C(O)[C@H](O)[C@@H](O)[C@H](O[C@@H]1O[C@H](CO)[C@H](O)[C@H](O)[C@H]1O)[C@H](O)CO`, the Potency entry was “inactive”.

Regarding `CC(C)CCOC(=O)/C=C/c1ccccc1`, the Potency result is “inactive”.

As to `Cc1c(C)c2c(c(C)c1OC(=O)c1cccnc1)CC[C@@](C)(CCC[C@H](C)CCC[C@H](C)CCCC(C)C)O2`, the Potency entry is “inactive”.

For `Cc1cc(C)c(/C=C2\C(=O)Nc3ccccc32)[nH]1`, the Potency result is “inactive”.

Turning to `C=CCCC(=O)/C=C/C1C(C)=CCCC1(C)C` (stereo not given), the Potency entry was “inactive”.

For `O=C1NC(=O)[C@@H]2CC=CC[C@H]12`, the Potency result is “inactive”.

`CCO[C@@H]1O[C@H](C(COCc2ccccc2)OCc2ccccc2)[C@H](OCc2ccccc2)[C@H]1O` (stereo not given in full): the Potency entry was “inactive”.

Consider `OC1CCCc2ccccc21` (stereo not given), for which the Potency result is “inactive”.

With `O=C(O)c1cccc(C(F)(F)F)c1`, the Potency entry was “inactive”.

As for `CCCC(=O)OC(C)(C)Cc1ccccc1`, the Potency entry was “inactive”.

`CCCC(=O)OCCc1ccccc1`: the Potency entry is “inactive”.

Regarding `Cc1cccc(C)c1NC(=O)c1ccc(N)cc1`, the Potency result is “inactive”.

Turning to `O=[N+]([O-])c1cccc(C(F)(F)F)c1`, the Potency result was “inactive”.

Turning to `CCC(CC)(CC(=O)Nc1cccc(/C=C/c2nc(C3CCC3)cs2)c1)C(=O)O`, the Potency entry is “inactive”.

As for `c1ccsc1`, the Potency entry was “inactive”.

For `COc1cccc(OC)c1C(=O)O`, the Potency entry is “inactive”.

As for `c1cnccn1`, the Potency result is “inactive”.

For `CC(C(=O)O)c1ccc2c(c1)[nH]c1ccc(Cl)cc12` (stereo not given), the Potency result is “inactive”.

Regarding `O=C(O)c1cc(N=Nc2ccc([N+](=O)[O-])cc2)ccc1O`, the Potency entry was “inactive”.

On to `CCCCCCCCCCOC(=O)c1ccccc1C(=O)OCCCCCCCC`, for which the Potency entry was “inactive”.

Turning to `CC(C)OC(=O)C(O)(CC(=O)O)CC(=O)O`, the Potency entry is “inactive”.
